Only some compounds are listed: those with a hit (about 11% of all), similar ones and a draw of the others.
HP1b binding inh – HP1-beta chromodomain-methylated histone interaction inhibition; Potency, µM (top dose mostly 114 µM), usual class: inhibitors; AlphaScreen HP1-beta / biotin-H3K9me3 peptide binding; P83916; 0.56% of 390,000 active; further: nearly all actives have a fitted effect of over 70% in size
Target sequence (P83916 whole entry, looked up): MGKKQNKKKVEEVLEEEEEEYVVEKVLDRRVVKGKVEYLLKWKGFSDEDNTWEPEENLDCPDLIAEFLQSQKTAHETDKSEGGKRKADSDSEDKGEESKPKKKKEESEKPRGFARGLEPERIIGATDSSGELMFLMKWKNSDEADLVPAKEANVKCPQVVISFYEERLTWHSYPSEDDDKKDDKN
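Compound inhibition of the preformed complex between 50 nM HP1-beta and 50 nM biotinylated H3K9me3 peptide was read by AlphaScreen. Buffer was PBS pH 7.4 with 0.01% Tween-20. Incubations ran 30 min at room temperature, with 10 ug/mL donor/acceptor beads.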
L3MBTL1 block – blocks human L3MBTL1; Q9Y468; AlphaScreen L3MBTL1–H3K9me1 peptide binding; Potency, µM (series often up to 57.1 µM), most hits filed as inhibitors; 0.66% of 230,000 active; further: nearly all actives have a fitted effect of over 60% in size
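L3MBTL1 (50 nM) pre-complexed 30 min with biotinylated H3(1-15)K9me1 peptide (75 nM), then compounds added for 30 min at room temperature; AlphaScreen streptavidin donor/nickel chelate acceptor beads (10 ug/mL final) read after 30 min dark incubation.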
PI5P4K alpha inh – blocks human PI5P4K alpha kinase activity. P48426. PI5P4Kalpha enzyme, ADP-Glo luminescence, 60 min; hits give low values. max response, %. 1.2% of 330,000 active. AID 652105; active means max response of -50% or lower; inconclusive means between -30% and -50%; inactive means -30% or higher; further: value at the top dose of about 77 µM
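Enzyme plus substrate dispensed, test compounds pinned in, then ATP (5 microM final) added. After 60 min at RT, ADP-Glo reagent 1 for 45 min and reagent 2 for 30 min preceded luminescence imaging.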
G9a block – G9a (human) methyltransferase inhibition | Q96KQ7 | G9a H3K9 monomethylation, AlphaScreen, 2 h | Potency, µM (series often up to 102 µM), most hits filed as inhibitors | 8.8% of 350,000 active | AID 504332; further: nearly all actives have a fitted effect of over 75% in size
Target sequence (Q96KQ7 913-1193 limits assumed): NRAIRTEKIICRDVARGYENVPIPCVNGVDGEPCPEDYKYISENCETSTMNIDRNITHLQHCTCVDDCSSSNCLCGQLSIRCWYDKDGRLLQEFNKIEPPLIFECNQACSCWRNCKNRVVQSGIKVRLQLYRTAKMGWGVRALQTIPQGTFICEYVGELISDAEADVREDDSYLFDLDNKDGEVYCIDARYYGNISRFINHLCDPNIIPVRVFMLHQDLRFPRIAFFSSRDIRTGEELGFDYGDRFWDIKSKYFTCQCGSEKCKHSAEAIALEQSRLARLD
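Using a bead-based AlphaScreen, monomethylated H3K9 product from 2 h room-temperature reactions (G9a 20 nM, peptide 500 nM, SAM 20 uM) was detected with 0.5 ug/mL rabbit anti-H3K9me1 antibody.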
BAZ2B block – inhibitors of human BAZ2B bromodomain | AID 504333 | Q9UIF8 | 4.4% of 360,000 active | AlphaScreen BAZ2B-H3K14Ac peptide displacement | Potency, µM (doses to about 114 µM), most hits filed as inhibitors; further: nearly all actives have a fitted effect of over 60% in size
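AlphaScreen displacement of biotin-H3(5-23)K14Ac peptide (50 nM final) from BAZ2B (50 nM final) in PBS pH 7.4, 0.01% Tween-20; complex preformed 30 min RT, then compounds (top 110 uM) 30 min RT, beads 20 min dark.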
JMJD2A Tudor inh – JMJD2A Tudor domain (human) inhibition. O75164. AlphaScreen JMJD2A-Tudor / H3K4me3 peptide binding. Potency, µM (titrated, usually from 114 µM), usual class: inhibitors. 4.4% of 390,000 active; further: nearly all actives have a fitted effect of over 50% in size
Each line names hits and unclear results; the compound was inactive in the other large screens. Unless noted, the call rests on the fitted dose curve; in most records, active means well fitted inhibition curve with a large enough effect; inconclusive means small, poorly fitted or top-dose-only effect; inactive means no such curve, though single readings can be large or run the other way.

CC(C(=O)Nc1cc(C(F)(F)F)ccc1Cl)n1nnc2sc3c(c2c1=O)CCCC3 (stereo not given)	none (no result: L3MBTL1 block, PI5P4K alpha inh)
O=C(Nc1sc2c(c1C(=O)O)CCCCC2)c1ccccc1	HP1b binding inh inconclusive, BAZ2B block inconclusive (no result: G9a block)
CCCCCCCC/C=C\CCCCCCCCOC[C@H](COP(=O)([O-])OCC[N+](C)(C)C)OC(C)=O	none (no result: HP1b binding inh, L3MBTL1 block, PI5P4K alpha inh, BAZ2B block, JMJD2A Tudor inh)
CCS(=O)(=O)c1ccc2oc(SCC(=O)NCc3ccccc3)nc2c1	none
Cc1ccc(-c2nc(S(=O)(=O)c3ccc(C)cc3)c(SCC(=O)c3ccccc3)o2)cc1	G9a block inconclusive (no result: L3MBTL1 block, PI5P4K alpha inh)
CCn1c(CSc2nnc(-c3ccoc3C)n2C)nc2cc(S(=O)(=O)N(C)C)ccc21	G9a block 50µM
O=C(CSc1n[nH]c(-c2ccccc2Cl)n1)N1CCN(c2ccccc2F)CC1	none (no result: L3MBTL1 block, PI5P4K alpha inh)
Cc1sc2c(c1C)CN(C(C)(C)C)CN2C(=O)c1ccccc1	G9a block 50µM, BAZ2B block inconclusive (no result: L3MBTL1 block)
C[C@@H]1O[C@@H](O[C@H]2[C@H](O)[C@@H](O)[C@H](Oc3c(-c4ccc(O)cc4)oc4cc(O)cc(O)c4c3=O)O[C@@H]2CO)[C@H](O)[C@H](O)[C@H]1O	none (no result: G9a block, BAZ2B block)
O=C1CC(c2ccccc2C(F)(F)F)c2c(c3ccccc3[nH]c2=O)O1 (stereo not given)	none (no result: L3MBTL1 block, PI5P4K alpha inh)
Cn1cc(CNC(=O)CC2C(=O)NCCN2CC(C)(C)C)cn1 (stereo not given)	G9a block 50µM
COC(=O)C1C(=O)C2=C(CC1C)NC(=O)CC2c1ccccc1 (stereo not given)	none
Cc1ccc(NC(=S)c2nc3ccccc3[nH]2)cc1	HP1b binding inh inconclusive, L3MBTL1 block inconclusive, BAZ2B block 10µM, JMJD2A Tudor inh inconclusive
O=C1/C(=C\c2c(NCCOCCO)nc3ccccn3c2=O)SC(=S)N1Cc1ccco1	G9a block 40µM, BAZ2B block inconclusive
O=C(CSc1ccc2nc(-c3ccccc3)cn2n1)Nc1ccccc1	none (no result: L3MBTL1 block, PI5P4K alpha inh)
COc1ccc(C2Nc3ccccc3C(=O)N2Cc2ccccc2)cc1COc1ccc(F)cc1 (stereo not given)	none (no result: HP1b binding inh, L3MBTL1 block, PI5P4K alpha inh, G9a block, BAZ2B block)
CCOc1cc(C2C(C(=O)c3ccc(C)o3)=C(O)C(=O)N2CCc2ccccc2)ccc1O (stereo not given)	G9a block 45µM, BAZ2B block inconclusive, JMJD2A Tudor inh inconclusive
Cc1ccc(C(=O)CSc2nc3c([nH]2)c(=O)n(C)c(=O)n3C)cc1	G9a block 40µM
c1ccc2c(c1)ncn2CCCCOc1ccc2c(c1)CCC2	HP1b binding inh 70.8µM, G9a block 8.91µM, BAZ2B block 28.2µM, JMJD2A Tudor inh 2.82µM (no result: L3MBTL1 block, PI5P4K alpha inh)
COc1cc(-c2cnc3c(NC=O)cc(-c4cccc(NC(C)=O)c4)cn23)cc(OC)c1OC	PI5P4K alpha inh -60.5 (no result: HP1b binding inh, L3MBTL1 block, G9a block, BAZ2B block, JMJD2A Tudor inh)
CCOC(=O)c1c(C)nc2c(c1-c1ccc(OC)c(OC)c1)C(=O)c1ccccc1-2	none (no result: PI5P4K alpha inh)
CCOc1ccccc1CN1CCN(Cc2[nH]c3ccccc3c2C)CC1CCO (stereo not given)	G9a block 70.8µM, JMJD2A Tudor inh inconclusive
COc1ccc(-c2csc(NC3CCCCC3)n2)c(OC)c1	HP1b binding inh inconclusive, G9a block 44.7µM, JMJD2A Tudor inh inconclusive (no result: L3MBTL1 block)
C=CCn1c(C(CCCC)CC(O)COCCC)n[nH]c1=S (stereo not given)	G9a block inconclusive
CC(=NNC(=S)N1CCCCC1)c1ccccn1	none (no result: HP1b binding inh, L3MBTL1 block, G9a block, BAZ2B block, JMJD2A Tudor inh)
Cc1cc(C)cc(NC(=O)Nc2ccc(-n3ccc(C(F)(F)F)n3)cc2)c1	none
Cc1onc(-c2c(F)cccc2Cl)c1C(=O)O/N=C(\N)c1ccc([N+](=O)[O-])o1	G9a block 40µM, BAZ2B block inconclusive
C/C(=C\C(=O)c1ccc(C)cc1)Nc1cccc(O)c1	G9a block 50.1µM, BAZ2B block 50.1µM, JMJD2A Tudor inh inconclusive (no result: PI5P4K alpha inh)
CCC1=NN2C(=N)/C(=C\c3ccc(OCc4cc(=O)n5nc(CC)sc5n4)c(OC)c3)C(=O)N=C2S1	L3MBTL1 block inconclusive, PI5P4K alpha inh -71.1, G9a block inconclusive, BAZ2B block 79.4µM, JMJD2A Tudor inh inconclusive
CCn1c(O)c(N=NC2=NC(=O)CS2)c2ccccc21	BAZ2B block 50µM, JMJD2A Tudor inh inconclusive
CCOc1ccc(C(=O)NCC(=O)Nc2ccc3c(c2)OCO3)cc1OCC	G9a block 50.1µM, JMJD2A Tudor inh inconclusive
COc1ccc(OC)c(CN2CCN(C(=O)c3ccc(S(=O)(=O)N4CCCCCC4)cc3)CC2)c1	none (no result: HP1b binding inh, L3MBTL1 block, G9a block, BAZ2B block, JMJD2A Tudor inh)
O=C(O)CCc1ccc(-c2ccc(Br)cc2)n1-c1cccc(O)c1	HP1b binding inh inconclusive, G9a block 45µM, BAZ2B block inconclusive, JMJD2A Tudor inh inconclusive (no result: L3MBTL1 block)
Cn1c(Cn2nnc3ccccc32)nnc1SCC(=O)c1ccc(F)cc1	G9a block 35µM, JMJD2A Tudor inh 45µM (no result: PI5P4K alpha inh)
COc1ccc(/C=C2\SC(=S)N(CCC(=O)Nc3ccc(C(=O)O)cc3)C2=O)cc1	HP1b binding inh 50.1µM, BAZ2B block 35.5µM
CCOC(=O)c1cnc(-n2nc(C)cc2C)nc1Nc1cccc(C(=O)O)c1	G9a block 10µM, JMJD2A Tudor inh 89.1µM
COc1ccc(N2CCN(CC(O)COc3ccc(C(C)(C)C)cc3)CC2)cc1 (stereo not given)	G9a block inconclusive, BAZ2B block inconclusive, JMJD2A Tudor inh 79µM (no result: L3MBTL1 block, PI5P4K alpha inh)
COc1ccc(C(=O)/C=C(/C)N(C)C)cc1	G9a block 44.7µM, JMJD2A Tudor inh 39.8µM
Cc1ccccc1-n1cc(-c2ccc(Br)cc2)nc1SCC(N)=O	BAZ2B block inconclusive, JMJD2A Tudor inh inconclusive
CCOc1cc(CNC(=O)c2cc(-c3ccc(Cl)s3)nc3ccccc23)ccc1OC	none (no result: L3MBTL1 block, PI5P4K alpha inh)
CSc1nc(C)c(C(=O)Nc2ccccc2)c(-c2ccco2)c1C#N	none (no result: L3MBTL1 block)
O=C(Nc1sc2c(c1C(=O)O)CCC2)c1ccc(F)cc1	L3MBTL1 block inconclusive, G9a block 39.8µM, BAZ2B block inconclusive
CCC(Sc1ncnc2sc3c(c12)CCCC3)C(=O)OC(C)C (stereo not given)	none (no result: L3MBTL1 block, PI5P4K alpha inh)
Cc1ccc(Nc2ncnc3c2nc2n3CCCC2)c(Br)c1	none (no result: L3MBTL1 block, PI5P4K alpha inh)
CN(C)c1ccc(C(CNC(=O)Cc2ccc(Cl)cc2)N2CCOCC2)cc1 (stereo not given)	G9a block inconclusive, BAZ2B block inconclusive (no result: L3MBTL1 block, PI5P4K alpha inh)
Fc1ccc([C@@H]2CCNC[C@H]2COc2ccc3c(c2)OCO3)cc1	HP1b binding inh inconclusive, G9a block 24µM, BAZ2B block inconclusive, JMJD2A Tudor inh inconclusive
